Data on 25 molecules can be found in PubChem BioAssay (NCATS).

Assay [1] can be described thus: Confirmation and Secondary Assay for Modulators of Hemoglobin Beta Chain Splicing at IVS2 654 locus (AID 910).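 Further: HeLa cells stably carrying EGFP split by mutant beta-globin IVS2-654 intron.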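 Further: potency means the concentration at half of the fitted maximal effect; potency of activators that raise GFP signal by restoring correct splicing.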 The note with it: HeLa EGFP-654 splicing reporter, GFP fluorescence, 48 h; series mostly up to 46.1 µM. An outline of the steps: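 HeLa cells stably expressing EGFP interrupted by β-globin IVS2-654 intron, seeded overnight in Opti-MEM/2% FCS, then treated 2 days at 37 °C. Restored splicing read as total peak GFP intensity per well by laser scanning cytometry (488 nm excitation, 500–520 nm emission); 500 nM antisense PNA as control.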

A short description of assay [2]: Confirmation and Secondary Assay for Modulators of Hemoglobin Beta Chain Splicing at IVS2 705 locus (AID 930). Further: % of control where 0% means no effect. Particulars: HeLa EGFP-705 splicing reporter, GFP fluorescence, 48 h; series mostly up to 46.1 µM. Summed up: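 HeLa cells stably carrying EGFP interrupted by mutant beta-globin intron 2 (IVS2-705) treated 2 days at 37C with compound; 500 nM antisense PNA as control. Correct splicing read as total peak GFP intensity per well by laser-scanning cytometry.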

Assay [3] in a line: qHTS Assay for Identification of Small Molecule Agonists for Hypoxia Response Element Signaling Pathway (AID 914; active means well fitted activation curve with a large enough effect in the signal ratio, with a control signal flat, not every such curve was filed as active; the % refers to the signal ratio; further: % of control where 0% means no effect). Particulars: ME-180 (cervical carcinoma) HRE-bla reporter, beta-lactamase ratio, CoCl2, 17 h; stronger effect = higher value. Summed up: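 HRE-bla ME-180 cells with beta-lactamase reporter under hypoxia response element, compounds with EC50 CoCl2 for 17 hours at 37 C. CCF4 substrate, 460nm/530nm emission ratio gave %Activity; AC50 from titration series.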

Assay [4] in a line: qHTS Assay for Identification of Small Molecule Agonists for Thrombopoietin (TPO) Signaling Pathway (AID 917). Further: on the % scale 0 is the no-effect control and ±100 the full control effect. The note with it: TPO signaling pathway reporter cells, agonist qHTS; series mostly up to 38.5 µM. An outline of the steps: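 Luciferase reporter (Glycoprotein IIb promoter) in IL-3-deprived Ba/F3 cells carrying human TPO receptor; compounds co-added with 26 pM TPO, incubated 24 h, 37 C. Steadylite luminescence measured after 10 min.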

Assay [5] deals with Pyruvate kinase (Leishmania mexicana) (UniProt Q27686). The experiment in a line: qHTS Validation Assay for Inhibitors of Leishmania Mexicana Pyruvate Kinase (AID 945).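 Further: 0% = DMSO only neutral control wells.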 The note with it: purified L. mexicana pyruvate kinase, enzyme activity, E451W mutant enzyme; series mostly up to 57.5 µM. An outline of the steps: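 Eight-point qHTS titrations in triplicate, data normalized to DMSO neutral control. Reaction: 0.2 nM LmPYK E451W mutant, 0.5 mM PEP, 0.1 mM ADP, 7 mM MgCl2, pH 7.2, one hour at room temperature; luminescent ATP detection.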

The target in assay [6] is Cytochrome P450 2C19 (Homo sapiens) (UniProt P33261). Nature of the assay: qHTS Assay for Inhibitors and Substrates of Cytochrome P450 2C19 (AID 899). Further: nearly all actives have a fitted effect of over 60% in size. Further: potency means the concentration at half of the fitted maximal effect. The note with it: recombinant CYP2C19, luciferin-H EGE luminescence; series mostly up to 57.1 µM. Summed up:
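5 nM human CYP2C19 with 10uM Luciferin-H EGE (at KM) in 50mM KPO4, compound preincubated 10 min at 37C, then NADPH regeneration for 60 min at 37C. Luciferin read by luminescence after detection reagent; normalized to 57uM ketoconazole as full inhibition.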

The target in assay [7] is Muscarinic acetylcholine receptor M1 (Rattus norvegicus) (UniProt P08482). The experiment in a line: qHTS Assay for Antagonists of Acetylcholine Muscarinic M1 Receptor: Kinetic Measurement of Intracellular Calcium Response (AID 943). Further: nearly all actives have a fitted effect of over 75% in size. Further: potency means the concentration at half of the fitted maximal effect. The note with it: M1-expressing cells, kinetic intracellular calcium fluorescence; series mostly up to 35.3 µM. Summed up: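 Antagonism is measured as inhibition of the carbachol-evoked calcium rise in CHO cells transfected with rat M1. Cells are dye-loaded, exposed to compound for 10 min, then stimulated with 100 nM carbachol (EC80).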

Assay [8] has the same target. The experiment in a line: qHTS Assay for Antagonists of Acetylcholine Muscarinic M1 Receptor: Measurement of IP-One Response (AID 944). Further: nearly all actives have a fitted effect of over 75% in size. Further: potency means the concentration at half of the fitted maximal effect. Particulars: CHO-M1 cells, IP-One HTRF, antagonist mode; series mostly up to 46.1 µM. Summed up:
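Antagonist mode with rat M1 receptor transfected into CHO cells. Compound is added first for 10 min, carbachol at its EC80 follows for 30 min, and lysis reagents then allow TR-FRET detection of accumulated IP1.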

Assay [9] in a line: qHTS Assay for Identification of Small Molecule Antagonists for Thrombopoietin (TPO) Signaling Pathway (AID 918). Further: potency means the concentration at half of the fitted maximal effect; nearly all actives have a fitted effect of over 60% in size. The note with it: TPO-dependent cell signaling reporter, antagonist mode. Summed up: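 Inhibitors of TPO signaling are sought by stimulating IL-3-starved murine Ba/F3 cells (human TPO receptor, Glycoprotein IIb-driven luciferase) with TPO at its EC50 of 26 pM alongside compound. After 24 hrs at 37 C, reporter luminescence is measured.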

A short description of assay [10]: Cell Viability - LYMP2-001 (AID 921).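 Further: 0% = DMSO only and full inhibition = tetraoctylammonium bromide control wells; nearly all actives have a fitted effect of over 70% in size.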 The note with it: LYMP2-001 lymphoblastoid cell viability; series mostly up to 92.2 µM. Summed up:
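Cellular ATP loss read by luciferase luminescence after 24 h compound exposure at 37 C in complete medium. LYMP2-001 lymphoblastoid cells, 2500/well; qHTS concentration-response data fitted with Hill equation for AC50.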

Where “and” joins values, the source holds several entries; their conditions need not be identical. Equal values may be shown once. Records with an inconclusive call do not appear. Some compounds were tested as several samples or in several runs, with calls that do not always agree. Calls of active or inactive are those of the source. Unless noted, the call rests on the fitted dose curve; in most records, active means well fitted curve in the direction sought with a large enough effect; inconclusive means small, poorly fitted or top-dose-only effect, or another doubt; inactive means no such curve, though single readings can be large; an effect the other way counts as inactive or inconclusive.

Cytochrome P450 2C19 (Homo sapiens), sequence (P33261 whole entry, looked up): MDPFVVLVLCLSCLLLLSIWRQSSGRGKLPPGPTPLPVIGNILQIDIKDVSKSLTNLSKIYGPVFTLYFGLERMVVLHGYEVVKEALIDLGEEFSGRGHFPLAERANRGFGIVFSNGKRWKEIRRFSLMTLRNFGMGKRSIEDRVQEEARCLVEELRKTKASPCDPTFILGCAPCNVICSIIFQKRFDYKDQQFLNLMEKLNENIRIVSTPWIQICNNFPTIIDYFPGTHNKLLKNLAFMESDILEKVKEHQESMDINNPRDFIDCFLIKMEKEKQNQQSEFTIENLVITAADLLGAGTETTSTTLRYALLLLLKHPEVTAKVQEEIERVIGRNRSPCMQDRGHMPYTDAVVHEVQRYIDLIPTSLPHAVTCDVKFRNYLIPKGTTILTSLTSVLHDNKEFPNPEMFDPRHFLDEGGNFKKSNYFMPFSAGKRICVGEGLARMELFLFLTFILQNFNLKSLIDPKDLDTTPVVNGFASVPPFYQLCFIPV
Pyruvate kinase (Leishmania mexicana), sequence (Q27686 2-499 E452W): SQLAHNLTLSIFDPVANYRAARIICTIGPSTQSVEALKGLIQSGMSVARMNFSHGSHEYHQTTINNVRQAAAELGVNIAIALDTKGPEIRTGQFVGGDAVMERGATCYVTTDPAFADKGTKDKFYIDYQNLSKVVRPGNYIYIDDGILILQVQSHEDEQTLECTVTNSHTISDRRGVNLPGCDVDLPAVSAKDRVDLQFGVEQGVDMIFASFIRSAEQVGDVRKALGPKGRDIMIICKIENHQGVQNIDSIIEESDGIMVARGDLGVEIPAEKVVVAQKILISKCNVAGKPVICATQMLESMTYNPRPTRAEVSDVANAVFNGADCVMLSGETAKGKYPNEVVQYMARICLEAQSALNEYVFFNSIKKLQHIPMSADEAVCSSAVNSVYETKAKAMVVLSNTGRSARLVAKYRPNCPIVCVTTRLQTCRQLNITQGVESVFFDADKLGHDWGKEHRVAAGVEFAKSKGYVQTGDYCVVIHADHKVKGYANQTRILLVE
Muscarinic acetylcholine receptor M1 (Rattus norvegicus), sequence (P08482 whole entry, looked up): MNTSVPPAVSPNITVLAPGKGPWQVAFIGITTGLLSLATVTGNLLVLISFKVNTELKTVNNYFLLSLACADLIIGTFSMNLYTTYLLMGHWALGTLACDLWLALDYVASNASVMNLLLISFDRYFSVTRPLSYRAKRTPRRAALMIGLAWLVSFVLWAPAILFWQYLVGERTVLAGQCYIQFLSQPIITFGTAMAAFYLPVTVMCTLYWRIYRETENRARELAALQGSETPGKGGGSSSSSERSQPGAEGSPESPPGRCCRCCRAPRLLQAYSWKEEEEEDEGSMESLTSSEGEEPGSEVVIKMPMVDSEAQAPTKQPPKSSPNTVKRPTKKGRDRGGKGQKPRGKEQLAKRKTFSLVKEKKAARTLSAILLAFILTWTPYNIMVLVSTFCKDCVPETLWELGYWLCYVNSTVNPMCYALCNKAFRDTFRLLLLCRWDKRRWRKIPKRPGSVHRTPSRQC

Take `O=C(O)CCCOc1ccc(Cl)cc1Cl`: the Potency entry in [1] was “inactive”. Moreover, the molecule was called inactive in [2].

Turning to `CC(C)Oc1cccnc1N(C)C1CCN(Cc2ccccc2)CC1`, the activation in assay [3] is -11.6% (inactive). Moreover, the outcome in assay [4] and in assay [5] was inactive.

Take `CCCCCCCCCCCCCCCC[N+](C)(C)C`: the Potency result in assay [1] is “inactive”. In addition, in [2], the molecule was called inactive.

As for `Cn1cnc(CCN)c1`, the Potency entry in [6], in assay [7] and in assay [8] was “inactive” in each case. Further, the outcome in [4] and in [5] was inactive.

On to `NCCc1c[nH]c2ccc(O)cc12`, for which the activation in [3] is 17.2% (inactive) and 2.69% (inactive). For the same molecule, the call in assay [4] and in assay [5] was inactive.

As for `NCc1cc(=O)[nH]o1`, the Potency entry in assay [6], in assay [7] and in [8] was “inactive” in each case. Also, the molecule was classed as inactive in assay [4] and in [5].

Consider `COc1cc2c(cc1OC)[C@@H]1C(=O)c3ccc4c(c3O[C@@H]1CO2)C=CC(C)(C)O4`, for which the Potency in assay [6] was 5.01 µM (active).

As to `O=c1cccc2n1CC1CNC[C@H]2C1`, the Potency entry in assay [6] was “inactive”.

`Cc1nccc2c1[nH]c1ccccc12`: the Potency result in [6], in assay [1] and in assay [8] was “inactive” each time. Further, the molecule was called inactive in [4], in [2] and in assay [5].

As for `Cc1nc(-c2ccc(-c3ccc(C(=O)N4CCc5cc6c(cc54)C4(CCN(C)CC4)CO6)cc3)c(C)c2)no1`, the Potency was 3.98 µM (active) in [6] and 12.6 µM (active) in [9]. In addition, in assay [5], the outcome was inactive.

As to `O=C(O)Cc1cnc[nH]1`, in assay [3], the activation was 7.21% (inactive). Besides, the molecule was classed as inactive in assay [4] and in [5]. Also, the Potency result in assay [8] is “inactive”.

Turning to `CCCCc1ccc(C(=O)O)nc1`, the Potency entry in [6] and in [8] was “inactive” throughout. Besides, the result in assay [5] was inactive.

For `C#CC1(O)CCC2C3CCC4=CC(=O)CCC4(C)C3CCC21C` (centres undefined), the Potency entry in assay [1] is “inactive”. Further, the outcome in assay [2] was inactive.

In the case of `O=C(O)CC[N+](=O)[O-]`, the molecule was classed as inactive in assay [4], in assay [2] and in assay [5]. For the same molecule, the Potency entry in assay [8] is “inactive”.

`CCCN(CCC)[C@@H]1CCc2ccc(O)cc2C1`: the molecule was called inactive in [4] and in assay [5]. The Potency is 5.01 µM (active) and 282 nM (active) in [7]; 5.01 µM (active) and 3.98 µM (active) in assay [8].

As for `CC1=NN=C(c2ccc(N)cc2)c2cc3c(cc2C1)OCO3`, the Potency in assay [6] was 7.94 µM (active). In addition, the molecule was called inactive in [4] and in assay [5]. In assay [8], the Potency result is “inactive”.

As for `O=C1CCCN1CC#CCN1CCCC1`, in assay [6], the Potency was 0.158 µM (active). For the same molecule, the Potency result in assay [1], in assay [7] and in [8] was “inactive” throughout. Further, the call in assay [4], in assay [2] and in [5] was inactive.

On to `NC(=O)c1ccc(-c2nc(-c3ccc4c(c3)OCO4)c(-c3ccccn3)[nH]2)cc1`, for which, in [6], the Potency was 2.51 µM (active).

As for `COC(C)(C)CCCC(C)C/C=C/C(C)=C/C(=O)OC(C)C` (centres undefined), the Potency entry in assay [1] and in [10] was “inactive” throughout. Also, the result in assay [2] was inactive.

In the case of `COc1ccc(C(c2ccc(OC)cc2)C(Cl)(Cl)Cl)cc1`, the Potency result in assay [1] and in assay [10] was “inactive” throughout. The call in assay [2] was inactive.

On to `CCC(=O)OC1CCC2C3CCC4=CC(=O)CC[C@@]4(C)C3CC[C@]12C` (some centres undefined), for which, in [1], the Potency result is “inactive”. The call in [2] was inactive.

As to `NC(N)=NOCCC(N)C(=O)O` (centres undefined), the Potency entry in [1] and in [7] was “inactive” each time. Besides, the outcome in [4], in assay [2] and in [5] was inactive.

For `CC(Cc1ccc(O)cc1)NCC(O)c1cc(O)cc(O)c1` (centres undefined), the Potency entry in assay [1] was “inactive”. In addition, the outcome in assay [2] was inactive.

Regarding `C[C@@H]1O[C@H](C[N+](C)(C)C)C[C@H]1O`, the call in [4] and in [5] was inactive. The Potency result in assay [7] and in [8] was “inactive” each time.

Regarding `CC[C@@]1(O)C(=O)OCc2c1cc1n(c2=O)Cc2cc3ccccc3nc2-1`, the Potency entry in assay [6] is “inactive”. The Potency entry in assay [1] is “inactive and 1 µM (active)”; in [9], 0.126 µM (active). Further, the molecule was called inactive in assay [2] and in assay [5].
